According to PubChem BioAssay (EPA / NIEHS):
Activity calls are given as the source filed them. Rule for the calls: active = hit-call score of the fitted dose curve at least 0.9, where 1 is the maximum; inactive = score below 0.9.

Each compound was assayed on MicroRNA 122 (MIR122), gene 406906 (assay: LTEA_HepaRG_MIR122: Life Technologies and Expression Analysis (LTEA) Assay for MicroRNA 122 (MIR122) using HepaRG (AID 2283516; note: the transcript read is the microRNA miR-122)). Settings: mRNA level, 48 h; actives raise or lower the signal.
Outline: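 Changes in transcript abundance, up or down relative to 0.5% DMSO vehicle, were scored after 48 h chemical treatment of HepaRG cells (maximum 100 uM). Quantification used TaqMan qRT-PCR normalized to housekeeping genes.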

Row | Compound | outcome | AC50
1 | c1cc2ccc3cccc4ccc(c1)c2c34 | inactive | –
2 | CCSC(=O)N(CC)C1CCCCC1 | inactive | –
3 | CC(C)(c1ccccc1)c1ccc(O)cc1 | inactive | –
4 | CCOP(=S)(OCC)SCSC(C)(C)C | inactive | –
5 | CCOC(=O)C(O)(c1ccc(Cl)cc1)c1ccc(Cl)cc1 | inactive | –
6 | Nc1ccc(-c2ccc(N)cc2)cc1 | inactive | –
7 | COS(=O)(=O)OC | inactive | –
8 | CCCCCCCCCC[N+](C)(C)CCCCCCCCCC | inactive | –
9 | O=C(O)C(F)(F)C(F)(F)C(F)(F)C(F)(F)C(F)(F)C(F)(F)C(F)(F)C(F)(F)C(F)(F)F | – | 63.1 µM (active)
10 | Cc1cccc(C)c1N | inactive | –
11 | CCCCCCCCCc1ccc(O)cc1 | inactive | –
12 | O=NN(c1ccccc1)c1ccccc1 | inactive | –
13 | CCCCCCCCOC(=O)c1ccccc1C(=O)OCCCCCCCC | inactive | –
14 | Oc1ccc(C(c2ccc(O)cc2)(C(F)(F)F)C(F)(F)F)cc1 | inactive | –
15 | O=C(O)C(F)(F)C(F)(F)C(F)(F)C(F)(F)C(F)(F)F | inactive | –
16 | NS(=O)(=O)C(F)(F)C(F)(F)C(F)(F)C(F)(F)C(F)(F)C(F)(F)C(F)(F)C(F)(F)F | – | 12.4 µM (active)

Row | Compound | outcome | AC50
17 | O=S(=O)(O)C(F)(F)C(F)(F)C(F)(F)C(F)(F)F | inactive | –
18 | CC1=C2C[C@H]3[C@@H](CC=C4C[C@@H](O)CC[C@@]43C)[C@@H]2CC[C@]12O[C@@H]1C[C@H](C)CN[C@H]1[C@H]2C | inactive | –
19 | CCC(C)(c1ccc(O)cc1)c1ccc(O)cc1 | inactive | –
20 | CN(C)c1nc(=O)n(C2CCCCC2)c(=O)n1C | inactive | –
21 | Cc1ccccc1O | inactive | –
22 | C=CC(N)=O | inactive | –
23 | Cc1cccc([N+](=O)[O-])c1 | inactive | –
24 | Cc1ccc(O)c(C)c1 | inactive | –
25 | CN(C)CCO | inactive | –
26 | O=C(N[C@H]1CN2CCC1CC2)c1cc2ccoc2cn1 | inactive | –
27 | O=S(=O)(O)C(F)(F)C(F)(F)C(F)(F)C(F)(F)C(F)(F)C(F)(F)F | inactive | –
28 | Cc1cc(-c2ccc(N)c(C)c2)ccc1N | inactive | –
29 | c1ccc(-c2ccccc2)cc1 | inactive | –
30 | C1CC2OC2CC1C1CO1 (stereo unspecified) | inactive | –
31 | Cc1ccccc1CO[C@@H]1C[C@@]2(C(C)C)CC[C@]1(C)O2 | inactive | –
32 | CCC(C)c1cc([N+](=O)[O-])cc([N+](=O)[O-])c1O (stereo unspecified) | – | 2.73 µM (active)

Each compound was assayed on matrix metalloproteinase-10 (MMP10), MMP10 (gene 4319) (assay: LTEA_HepaRG_MMP10: Life Technologies and Expression Analysis (LTEA) Assay for matrix metalloproteinase-10 (MMP10) using HepaRG (AID 2283517)). Settings: mRNA level, 48 h; actives raise or lower the signal.
Outline: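 In differentiated HepaRG cultures kept in 0.5% DMSO, test chemicals act for 48 h over an eight-point range with a top dose of 100 uM. Expression is then quantified by TaqMan RT-PCR against ACTB, GAPDH and POLR2A.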

Row | Compound | outcome | AC50
33 | c1cc2ccc3cccc4ccc(c1)c2c34 | inactive | –
34 | CCSC(=O)N(CC)C1CCCCC1 | inactive | –
35 | CC(C)(c1ccccc1)c1ccc(O)cc1 | inactive | –
36 | CCOP(=S)(OCC)SCSC(C)(C)C | inactive | –
37 | CCOC(=O)C(O)(c1ccc(Cl)cc1)c1ccc(Cl)cc1 | inactive | –
38 | Nc1ccc(-c2ccc(N)cc2)cc1 | inactive | –
39 | COS(=O)(=O)OC | inactive | –
40 | CCCCCCCCCC[N+](C)(C)CCCCCCCCCC | inactive | –
41 | O=C(O)C(F)(F)C(F)(F)C(F)(F)C(F)(F)C(F)(F)C(F)(F)C(F)(F)C(F)(F)C(F)(F)F | – | 37.1 µM (active)
42 | Cc1cccc(C)c1N | inactive | –
43 | CCCCCCCCCc1ccc(O)cc1 | inactive | –
44 | O=NN(c1ccccc1)c1ccccc1 | inactive | –
45 | CCCCCCCCOC(=O)c1ccccc1C(=O)OCCCCCCCC | inactive | –
46 | Oc1ccc(C(c2ccc(O)cc2)(C(F)(F)F)C(F)(F)F)cc1 | – | 82.7 µM (active)
47 | O=C(O)C(F)(F)C(F)(F)C(F)(F)C(F)(F)C(F)(F)F | inactive | –
48 | NS(=O)(=O)C(F)(F)C(F)(F)C(F)(F)C(F)(F)C(F)(F)C(F)(F)C(F)(F)C(F)(F)F | – | 33.9 µM (active)

Row | Compound | outcome | AC50
49 | O=S(=O)(O)C(F)(F)C(F)(F)C(F)(F)C(F)(F)F | inactive | –
50 | CC1=C2C[C@H]3[C@@H](CC=C4C[C@@H](O)CC[C@@]43C)[C@@H]2CC[C@]12O[C@@H]1C[C@H](C)CN[C@H]1[C@H]2C | inactive | –
51 | CCC(C)(c1ccc(O)cc1)c1ccc(O)cc1 | inactive | –
52 | CN(C)c1nc(=O)n(C2CCCCC2)c(=O)n1C | inactive | –
53 | Cc1ccccc1O | inactive | –
54 | C=CC(N)=O | inactive | –
55 | Cc1cccc([N+](=O)[O-])c1 | inactive | –
56 | Cc1ccc(O)c(C)c1 | inactive | –
57 | CN(C)CCO | inactive | –
58 | O=C(N[C@H]1CN2CCC1CC2)c1cc2ccoc2cn1 | inactive | –
59 | O=S(=O)(O)C(F)(F)C(F)(F)C(F)(F)C(F)(F)C(F)(F)C(F)(F)F | inactive | –
60 | Cc1cc(-c2ccc(N)c(C)c2)ccc1N | inactive | –
61 | c1ccc(-c2ccccc2)cc1 | inactive | –
62 | C1CC2OC2CC1C1CO1 (stereo unspecified) | inactive | –
63 | Cc1ccccc1CO[C@@H]1C[C@@]2(C(C)C)CC[C@]1(C)O2 | inactive | –
64 | CCC(C)c1cc([N+](=O)[O-])cc([N+](=O)[O-])c1O (stereo unspecified) | – | 3.93 µM (active)

What follows are compounds tested on MYC, MYC (gene 4609) (assay: LTEA_HepaRG_MYC: Life Technologies and Expression Analysis (LTEA) Assay for MYC using HepaRG (AID 2283518)). Settings: mRNA level, 48 h; actives raise or lower the signal.
Outline: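 HepaRG, ~100,000 cells/well, collagen I; 48 h plating; serum-free induction medium; 48 h dosing, duplicate, 100 uM top, half-log, 0.5% DMSO; total RNA → qRT-PCR MYC; gain/loss fit vs DMSO.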

Row | Compound | outcome | AC50
65 | c1cc2ccc3cccc4ccc(c1)c2c34 | inactive | –
66 | CCSC(=O)N(CC)C1CCCCC1 | inactive | –
67 | CC(C)(c1ccccc1)c1ccc(O)cc1 | inactive | –
68 | CCOP(=S)(OCC)SCSC(C)(C)C | inactive | –
69 | CCOC(=O)C(O)(c1ccc(Cl)cc1)c1ccc(Cl)cc1 | inactive | –
70 | Nc1ccc(-c2ccc(N)cc2)cc1 | inactive | –
71 | COS(=O)(=O)OC | inactive | –
72 | CCCCCCCCCC[N+](C)(C)CCCCCCCCCC | inactive | –
73 | O=C(O)C(F)(F)C(F)(F)C(F)(F)C(F)(F)C(F)(F)C(F)(F)C(F)(F)C(F)(F)C(F)(F)F | – | 22.8 µM (active)
74 | Cc1cccc(C)c1N | inactive | –
75 | CCCCCCCCCc1ccc(O)cc1 | inactive | –
76 | O=NN(c1ccccc1)c1ccccc1 | inactive | –
77 | CCCCCCCCOC(=O)c1ccccc1C(=O)OCCCCCCCC | inactive | –
78 | Oc1ccc(C(c2ccc(O)cc2)(C(F)(F)F)C(F)(F)F)cc1 | – | 77.5 µM (active)
79 | O=C(O)C(F)(F)C(F)(F)C(F)(F)C(F)(F)C(F)(F)F | inactive | –
80 | NS(=O)(=O)C(F)(F)C(F)(F)C(F)(F)C(F)(F)C(F)(F)C(F)(F)C(F)(F)C(F)(F)F | – | 26.8 µM (active)

Row | Compound | outcome | AC50
81 | O=S(=O)(O)C(F)(F)C(F)(F)C(F)(F)C(F)(F)F | inactive | –
82 | CC1=C2C[C@H]3[C@@H](CC=C4C[C@@H](O)CC[C@@]43C)[C@@H]2CC[C@]12O[C@@H]1C[C@H](C)CN[C@H]1[C@H]2C | inactive | –
83 | CCC(C)(c1ccc(O)cc1)c1ccc(O)cc1 | inactive | –
84 | CN(C)c1nc(=O)n(C2CCCCC2)c(=O)n1C | inactive | –
85 | Cc1ccccc1O | inactive | –
86 | C=CC(N)=O | inactive | –
87 | Cc1cccc([N+](=O)[O-])c1 | inactive | –
88 | Cc1ccc(O)c(C)c1 | inactive | –
89 | CN(C)CCO | inactive | –
90 | O=C(N[C@H]1CN2CCC1CC2)c1cc2ccoc2cn1 | inactive | –
91 | O=S(=O)(O)C(F)(F)C(F)(F)C(F)(F)C(F)(F)C(F)(F)C(F)(F)F | inactive | –
92 | Cc1cc(-c2ccc(N)c(C)c2)ccc1N | inactive | –
93 | c1ccc(-c2ccccc2)cc1 | inactive | –
94 | C1CC2OC2CC1C1CO1 (stereo unspecified) | inactive | –
95 | Cc1ccccc1CO[C@@H]1C[C@@]2(C(C)C)CC[C@]1(C)O2 | inactive | –
96 | CCC(C)c1cc([N+](=O)[O-])cc([N+](=O)[O-])c1O (stereo unspecified) | – | 9.27 µM (active)
